Source: PubChem BioAssay (several laboratories)
PrPC TRFRET = inhibitors of human cell surface prion protein PrPC. P04156. TR-FRET read-out. inhibition, % at 13.8 µM. hit rate 0.43% among 370,000. AID 720596; in the data active = inhibition above about 24%; also: 0% = median of the test wells and 100% = reference compound wells
MazEF act = activators of E. coli MazEF toxin-antitoxin RNase | activation, % at 20 µM | hit rate 0.32% among 350,000 | P0AE70 | FAM/BHQ RNA-DNA oligo cleavage fluorescence, 5 h; in the data active = activation above about 50%
Target sequence (P0AE70 whole entry, looked up): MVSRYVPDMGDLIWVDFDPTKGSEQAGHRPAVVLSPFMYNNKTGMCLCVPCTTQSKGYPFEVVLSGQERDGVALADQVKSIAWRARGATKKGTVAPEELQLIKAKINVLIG
Y pestis TopoI = Y. pestis Topo-I inhibition via cleavage products. Y. pestis Topo-I cleavage product accumulation, plate reader. activity, % at 10 µM. hit rate 0.064% among 360,000. AID 504884; in the data active = activity above about 50%, passing the limit was not always enough
BH1578 lux ind = inducers of Vibrio cholerae quorum light production without autoinducers; hit rate 0.16% among 350,000; AID 588436; activation, % at 18.7 µM; V. cholerae BH1578 lux reporter, luminescence, 6 h; in the data active = activation mostly above about 9.7%, no sharp cut-off
VHR inh abs = DUSP3 (human) phosphatase inhibition | AID 1654 | inhibition, % at 13.3 µM | hit rate 0.52% among 290,000 | P51452 | recombinant VHR phosphatase, pNPP absorbance; in the data active = inhibition above about 50%
Target sequence (P51452 whole entry, looked up): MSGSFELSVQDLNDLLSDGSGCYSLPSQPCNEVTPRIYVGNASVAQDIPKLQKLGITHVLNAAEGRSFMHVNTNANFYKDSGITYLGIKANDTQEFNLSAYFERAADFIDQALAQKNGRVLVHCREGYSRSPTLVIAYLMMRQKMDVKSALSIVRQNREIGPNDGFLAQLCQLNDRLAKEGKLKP
CCHFV vOTU inh = blocks the CCHF virus ovarian tumor domain protease | CCHFV vOTU protease, Pep-AMC fluorescence | inhibition, % at 11.5 µM | hit rate 0.55% among 370,000 | AID 651958; in the data active = inhibition above about 30%; also: 0% = vehicle wells with enzyme and 100% = no enzyme wells
* = called active by the depositor; i = inactive; · = no result shown; + = active, no number. Hits are enriched below; roughly 1.8% of the tested compounds scored in any of these assays.

SMILES | PrPC TRFRET | MazEF act | Y pestis TopoI | BH1578 lux ind | VHR inh abs | CCHFV vOTU inh
CC(C)OC(=O)C(C)(C)Oc1ccc(C(=O)c2ccc(Cl)cc2)cc1 | 2.8 | -2.8 | 52.8* | i | 16.3 | -1.4
Cc1cc(C)n(-c2ccnc3cc(Cl)ccc23)n1 | 11.7 | -1.6 | 2.1 | i | 23.1 | -3.5
CN(C)c1ccc(/C=C(/NC(=O)c2ccccc2)C(=O)NCCCn2ccnc2)cc1 | · | 73.6* | 0.2 | i | -5.0 | ·
CCOC(=O)N1CCN(c2cc(N)c([N+](=O)[O-])cc2F)CC1 | -19.0 | -9.4 | 8.1 | -0.4 | 15.7 | 34.7*
Cc1cc(C(=O)NNC(=O)COc2ccccc2Cl)n[nH]1 | -6.7 | -5.1 | -3.2 | -0.2 | 51.1* | -1.6
O=C(Oc1ccc2cccc(OC(=O)N3CCOCC3)c2c1)N1CCOCC1 | 0.7 | -6.9 | 0.8 | -3.4 | 22.8 | -5.0
O=C(NCCCN1CCCC1)c1ccc2c(c1)N(Cc1ccccc1F)C(=O)c1ccccc1S2(=O)=O | -12.2 | 20.1 | -16.8 | -0.3 | 51.3* | -5.8
CC(=O)n1cc(/C=N/NC(N)=S)c2ccccc21 | 4.8 | 0.3 | -2.1 | i | 29.7 | -8.4
O=[N+]([O-])c1cnccc1Nc1ccccc1 | -24.9 | 3.6 | -2.4 | -0.4 | 11.9 | -10.4
CCCOC(=O)c1ccc(NC(=O)CCOc2ccccc2)cc1 | 3.0 | -1.4 | 0.6 | 0.1 | 21.8 | -3.1
CCOC(=O)Cc1csc(NC(=O)CSc2nnc(-c3ccncc3)o2)n1 | 5.5 | -1.6 | -1.1 | -0.3 | 53.0* | -0.4
O=C1NC(=S)S/C1=C/c1ccc(OC(=O)c2ccco2)cc1 | -2.4 | 74.3* | 2.4 | -0.1 | -22.1 | 16.7
Cc1cccc(N2CCN(C(=O)c3ccc(Cl)c(S(=O)(=O)N4CCc5ccccc5C4)c3)CC2)c1C | 1.0 | -6.7 | 19.7 | -0.2 | 59.1* | -7.8
COC(=O)c1c[nH]c2c1-c1cc(C(=O)OCc3ccccc3)n(S(=O)(=O)c3ccc(C)cc3)c1C(=O)C2=O | 11.2 | 74.8* | -11.2 | -5.6 | · | 18.1
CCN1CCN(C(=O)COc2ccc(S(=O)(=O)N3CCOCC3)cc2C)CC1 | 5.6 | 10.7 | 0.9 | -6.2 | 54.4* | 5.9
Cc1ccc(CN=C(N)Nc2nc(C)cc(C)n2)cc1 | 8.9 | 8.3 | 1.8 | -0.6 | 57.4* | 0.6
COC(=O)c1c(NC(=O)C2CCCCC2)sc2c1CCN(C(C)C)C2 | -13.3 | 8.9 | 22.0 | -0.4 | 17.3 | -2.0
CCc1ccc(S(=O)(=O)/N=C2/C=C(Sc3ncn[nH]3)C(=O)c3ccccc32)cc1 | · | -9.1 | -22.3 | -0.3 | 55.1* | ·
O/N=C/c1cccc[n+]1CCCCCC[n+]1ccccc1/C=N/O | -6.4 | 7.4 | 1.0 | -1.4 | 60.0* | -6.9
O=C(Nc1ccc(F)cc1)Nc1ccccc1F | 14.0 | -2.4 | 1.8 | -0.3 | 56.3* | 11.7
O=S(=O)(NCCO)c1ccc2c(c1)Cc1cc(S(=O)(=O)NCCO)ccc1-2 | -2.3 | 9.3 | 6.5 | -0.2 | 34.4 | -9.7
O=c1[nH]c(=O)n(-c2ccccc2)c(O)c1/C=C/C=Nc1ccccc1 | 1.0 | -212.0 | 1.4 | i | 40.4 | 17.6
Cc1cccc2cc(C#N)c(SCC(=O)NNC(=O)Cc3ccccc3)nc12 | 2.0 | -8.5 | -5.4 | -0.2 | 22.8 | -7.6
Cc1cccc2nc(-c3ccco3)c(Nc3ccccc3)n12 | 1.0 | 0.3 | -4.1 | i | 8.2 | -106.2
COc1ccc(CNc2ccncc2)c(OC)c1OC | 1.5 | 0.8 | 2.9 | -0.9 | · | -9.1
SMILES | PrPC TRFRET | MazEF act | Y pestis TopoI | BH1578 lux ind | VHR inh abs | CCHFV vOTU inh
CCOC(=O)C1CCN(C(=O)COC(=O)c2oc3ccccc3c2C)CC1 | 6.2 | -2.0 | 12.6 | -1.4 | · | -0.7
CCc1ccc(NC(=O)CSc2nncn2-c2cccnc2)cc1 | 7.2 | 6.4 | 5.4 | -0.3 | 56.5* | 4.3
Cc1ccc2nc(NC(=O)c3ccc(NS(=O)(=O)c4cccs4)cc3)sc2c1 | 6.0 | -3.5 | -5.1 | -0.2 | 55.6* | -1.1
Cc1ccc([C@H]2C(C(=O)O)=C[C@@H](CC3CCCC3)N2S(=O)(=O)c2ccc(C)cc2)cc1 | 0.1 | -8.7 | 17.9 | i | · | 25.7
CSCC[C@@H](C(=O)Nc1ccc2c(c1)OCCO2)N1Cc2ccccc2C1=O | -6.8 | -1.5 | 13.2 | · | 8.2 | 5.7
CCCCN1C(=O)C(CC(=O)NC2CCCC2)CC(C(=O)N(C(C)C)C(C)C)=C1C (centres undefined) | 7.5 | -0.2 | 4.2 | -2.3 | · | 20.2
CCn1c(C)cc(C=C2C(=O)c3ccccc3C2=O)c1C | -11.6 | 78.7* | -6.0 | -0.8 | 9.5 | 11.6
CC(=O)C1=C(C)Nc2ncnn2C1c1ccc(O)cc1 (centres undefined) | -0.8 | 3.7 | 11.9 | i | 58.2* | -7.2
C/C(=N\OCC(=O)N/N=C/c1ccccc1O)c1cccs1 | -1.6 | 4.3 | 14.8 | 33.3* | -24.8 | -8.6
Cc1cccc(N(C)S(=O)(=O)c2c(C)[nH]c(C)c2C(=O)N2CCCC2)c1 | 2.1 | 11.0 | 2.1 | i | 54.2* | 9.6
Cc1cccc(N2C(=O)c3ccccc3C2=O)n1 | -5.4 | 13.5 | -1.1 | -0.6 | -11.9 | 18.1
Cc1ccc(C(=O)C2CCN(CC(=O)NCc3ccc(F)cc3)CC2)cc1 | -11.3 | 6.9 | 30.9 | -3.6 | 53.3* | 3.5
O=C(C1=NN[C@@H]2C(=O)N(c3cccc(C(F)(F)F)c3)C(=O)[C@H]12)c1ccc2ccccc2n1 | 5.6 | 96.5* | -0.9 | 0.2 | 4.0 | 24.4
CC(=O)n1cc(/C=C2/N=C(c3ccccc3)OC2=O)c2ccccc21 | 10.7 | 148.7* | -4.1 | -0.1 | -4.8 | 27.2
Cn1c(C(=O)N2CCC(C(=O)N3CCOCC3)CC2)cc2sccc21 | 3.7 | -6.2 | 0.8 | -0.6 | 53.3* | -11.6
CC(=O)c1cccc(NC(=O)CCc2nnc3ccc(N4CCN(C)CC4)nn23)c1 | -4.1 | 5.8 | 4.2 | -0.4 | -9.1 | 6.5
CC1(C)CC(=O)C=C(Nc2ccccc2NC(=O)c2cc(Cl)ccc2F)C1 | 7.3 | · | · | · | · | -1.1
CCCCN(c1nc2ccccc2nc1Cl)S(=O)(=O)c1ccc(C)cc1 | 4.3 | -19.3 | 54.8* | -0.6 | · | -3.9
C[C@H]1COc2c3ccccc3nn21 | 3.7 | · | · | · | · | -0.8
O=C(O)C(=Cc1cc2c(cc1[N+](=O)[O-])OCO2)c1cc2c(cc1Br)OCO2 | -8.1 | -4.7 | 4.7 | i | · | 12.8
COc1cccc(/C=c2\s/c(=C/C(=O)c3ccc(C)cc3)[nH]c2=O)c1OC | 3.2 | -7.9 | -1.0 | -0.2 | -10.5 | 8.3
CCN1CCN(C(=S)NCCc2ccccc2)CC1 | 3.9 | 6.5 | 12.1 | 13.4 | 56.7* | -6.9
CCCCN1C(=O)/C(=C/C=C2\SCCN2C)SC1=S | -24.0 | 530.0* | -4.5 | i | 8.6 | 20.1
CC1CN(S(=O)(=O)c2cccc(-c3csc(-c4ccccc4)n3)c2)CC(C)O1 (centres undefined) | -0.2 | 70.3* | 28.8 | i | 11.3 | 9.5
